# Measurements: PubChem BioAssay
# For some of these results: Measured potencies and affinities stand elsewhere. Activity calls are given as the source filed them. Unless noted, no rule for the calls is given here.
# Tests used:
# [1] = antimalarial activity against Dd2 strain (AID 2302;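 active = growth inhibition above 50% at the single 2 µM test dose, taken to imply half-maximal potency below 2 µM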;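 also: 0% = DMSO untreated growth and 100% = chloroquine plus artemisinin killed control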); conditions: P. falciparum Dd2 in RBCs, LDH growth readout, 72 h; at 2 µM; hits give high values
# [2] = HepG2 cytotoxicity, primary screen, cytotoxicity control for P. falciparum antimalarial project, cell-based, ATP luminescence (AID 2303;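 active = inhibition above 50%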;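 also: 0% = DMSO wells and 100% = digitonin-killed cells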); conditions: HepG2 viability, 24-48 h, at 10 µM, hits give high values
# [3] = molecular target: L-lactate dehydrogenase (Plasmodium falciparum (isolate CDC / Honduras)) (UniProt Q27743); assay: PfLDH activity inhibition – cell lysate, 3D7 strain, counter-screen for P. falciparum growth inhibition project (AID 2304);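 also: 0% = vehicle and 100% = reference inhibitor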; conditions: P. falciparum 3D7 crude extract, LDH APAD/NBT absorbance; at 2 µM; hits give high values
# Sequence of L-lactate dehydrogenase (Plasmodium falciparum (isolate CDC / Honduras)) (Q27743 whole entry, looked up): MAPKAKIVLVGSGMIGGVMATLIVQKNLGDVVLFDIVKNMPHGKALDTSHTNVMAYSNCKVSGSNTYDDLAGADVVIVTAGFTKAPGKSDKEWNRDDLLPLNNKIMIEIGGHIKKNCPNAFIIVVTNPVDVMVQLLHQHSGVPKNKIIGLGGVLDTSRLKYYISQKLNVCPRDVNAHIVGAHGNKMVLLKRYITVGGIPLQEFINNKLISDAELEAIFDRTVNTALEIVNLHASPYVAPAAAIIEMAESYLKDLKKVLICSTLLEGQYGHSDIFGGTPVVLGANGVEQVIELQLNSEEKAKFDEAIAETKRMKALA
# [4] = inhibition of 3D7 malaria parasite growth – strain 3D7 (AID 2306);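 also: 0% = DMSO wells and 100% = chloroquine plus artemisinin control wells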; conditions: P. falciparum 3D7 erythrocytic growth, LDH absorbance, 72 h; at 2 µM; hits give high values
# [5] = molecular target: Calcium-dependent protein kinase 1 (Plasmodium falciparum (isolate 3D7)) (UniProt P62344); assay: PfCDPK1 kinase inhibitors, biochemical, TCAMS library (AID 1159585; cut-off not given, nearly all actives have IC50 up to about 0.98 µM;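 also: inhibitors leave more ATP so luminescence rises with inhibition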); conditions: recombinant PfCDPK1, Kinase-Glo ATP depletion luminescence
# Sequence of Calcium-dependent protein kinase 1 (Plasmodium falciparum (isolate 3D7)) (P62344 whole entry, looked up): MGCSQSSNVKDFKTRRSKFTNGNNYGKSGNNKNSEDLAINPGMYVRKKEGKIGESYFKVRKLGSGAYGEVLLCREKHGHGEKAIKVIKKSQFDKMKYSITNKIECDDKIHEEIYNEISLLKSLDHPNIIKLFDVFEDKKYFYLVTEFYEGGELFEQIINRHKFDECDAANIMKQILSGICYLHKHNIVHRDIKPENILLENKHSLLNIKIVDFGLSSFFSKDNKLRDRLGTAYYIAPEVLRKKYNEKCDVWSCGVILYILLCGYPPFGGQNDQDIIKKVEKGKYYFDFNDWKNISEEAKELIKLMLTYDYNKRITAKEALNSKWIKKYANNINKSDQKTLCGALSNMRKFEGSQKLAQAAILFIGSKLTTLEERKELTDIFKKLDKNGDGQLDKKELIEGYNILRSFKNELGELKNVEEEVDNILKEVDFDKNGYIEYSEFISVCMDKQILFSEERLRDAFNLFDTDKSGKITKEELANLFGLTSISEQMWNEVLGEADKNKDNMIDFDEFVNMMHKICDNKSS
# [6] = molecular target: Plasmodium falciparum protein kinase 6 (PK6, PF3D7_1337100) (UniProt Q8IDW1); assay: PfPK6 kinase inhibitors, biochemical, TCAMS library (AID 1159586); conditions: recombinant PfPK6, Kinase-Glo ATP depletion luminescence
# Sequence of Plasmodium falciparum protein kinase 6 (PK6, PF3D7_1337100) (Q8IDW1 1-305): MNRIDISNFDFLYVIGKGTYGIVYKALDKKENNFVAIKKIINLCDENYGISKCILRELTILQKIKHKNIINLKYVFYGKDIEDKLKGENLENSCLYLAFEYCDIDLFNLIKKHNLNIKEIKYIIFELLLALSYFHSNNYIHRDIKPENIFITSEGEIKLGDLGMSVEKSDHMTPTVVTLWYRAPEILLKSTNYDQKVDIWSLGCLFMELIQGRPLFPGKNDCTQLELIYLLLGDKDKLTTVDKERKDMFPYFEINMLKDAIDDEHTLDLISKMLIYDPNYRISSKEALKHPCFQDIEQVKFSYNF
# [7] = molecular target: Protein kinase 7 (PK7), Plasmodium falciparum 3D7 (PF3D7_0213400) (UniProt Q7YTF7); assay: inhibition of Plasmodium PK7 catalytic activity – biochemical, TCAMS antimalarial set, Kinase-Glo luminescence (AID 1159587); conditions: recombinant PfPK7, Kinase-Glo ATP depletion luminescence
# Sequence of Protein kinase 7 (PK7), Plasmodium falciparum 3D7 (PF3D7_0213400) (Q7YTF7 1-343): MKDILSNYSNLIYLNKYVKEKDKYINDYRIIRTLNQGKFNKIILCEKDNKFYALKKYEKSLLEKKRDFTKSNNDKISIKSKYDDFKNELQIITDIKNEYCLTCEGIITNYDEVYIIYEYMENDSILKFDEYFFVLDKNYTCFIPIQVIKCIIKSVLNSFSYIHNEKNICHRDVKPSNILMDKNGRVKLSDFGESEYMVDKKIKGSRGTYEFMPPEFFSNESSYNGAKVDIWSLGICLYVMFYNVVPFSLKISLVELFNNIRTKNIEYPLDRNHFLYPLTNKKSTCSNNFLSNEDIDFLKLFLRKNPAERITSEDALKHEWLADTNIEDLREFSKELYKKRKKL
# [8] = molecular target: Calcium-dependent protein kinase 4 (Plasmodium falciparum (isolate 3D7)) (UniProt Q8IBS5); assay: PfCDPK4 kinase inhibitors, biochemical, TCAMS library (AID 1159588; cut-off not given, nearly all actives have IC50 up to about 0.91 µM); conditions: recombinant PfCDPK4, Kinase-Glo ATP depletion luminescence
# Sequence of Calcium-dependent protein kinase 4 (Plasmodium falciparum (isolate 3D7)) (Q8IBS5 whole entry, looked up): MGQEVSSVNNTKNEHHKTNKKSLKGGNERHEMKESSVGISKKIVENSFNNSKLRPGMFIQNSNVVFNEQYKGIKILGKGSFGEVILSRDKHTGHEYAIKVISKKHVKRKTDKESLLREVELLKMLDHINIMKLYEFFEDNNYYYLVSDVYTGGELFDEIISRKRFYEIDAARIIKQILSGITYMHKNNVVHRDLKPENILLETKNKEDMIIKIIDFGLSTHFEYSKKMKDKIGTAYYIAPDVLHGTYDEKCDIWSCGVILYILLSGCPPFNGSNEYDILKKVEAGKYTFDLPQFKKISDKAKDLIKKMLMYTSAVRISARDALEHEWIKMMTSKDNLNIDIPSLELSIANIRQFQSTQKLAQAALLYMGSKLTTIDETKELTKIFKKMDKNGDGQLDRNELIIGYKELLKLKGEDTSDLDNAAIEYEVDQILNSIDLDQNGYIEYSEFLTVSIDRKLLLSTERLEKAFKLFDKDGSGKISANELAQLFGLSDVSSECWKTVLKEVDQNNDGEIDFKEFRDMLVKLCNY
Compound,growth inhibition [1],inhibition [2],inhibition [3],growth inhibition [4],outcome [5],outcome [6],outcome [7],outcome [8]
CN(C)CCCOc1ccc(CNCc2cccc(Oc3ccc(Cl)cc3)c2)cc1,30% (inactive),52% (active),0% (inactive),100% (active),inactive,inactive,inactive,inactive
CNCCNCc1cccc(-c2cccc(-c3nc4ccc(C(F)(F)F)cc4[nH]3)c2)c1,97% (active),22% (inactive),-2% (inactive),100% (active),inactive,inactive,inactive,inactive
CCOc1cc(Cc2cnc(N)nc2N)cc(OCC)c1-n1cccc1,-1% (inactive),-1% (inactive),-2% (inactive),98% (active),inactive,inactive,inactive,inactive
C#CCNCc1ccc(-c2ccc(-c3nc4ccc(C(F)(F)F)cc4[nH]3)s2)cc1,28% (inactive),37% (inactive),0% (inactive),98% (active),inactive,inactive,inactive,inactive
O=C(Nc1ccc(-c2cccc(-c3nc4ccccc4[nH]3)c2)cc1)Nc1ccc(F)c(F)c1F,96% (active),74% (active),5% (inactive),100% (active),inactive,inactive,inactive,inactive
CCCOc1cccc(C(=O)N[C@@H](Cc2ccccc2)[C@H](O)CNCc2ccccc2OC)c1,61% (active),11% (inactive),0% (inactive),95% (active),inactive,inactive,inactive,inactive
Oc1ccc2[nH]c(-c3cccs3)nc2c1CN1CCC(O)(c2ccccc2)CC1,69% (active),10% (inactive),-1% (inactive),93% (active),inactive,inactive,inactive,inactive
Cc1ccc2c(=O)cc(CCc3cccc(F)c3F)n(CC(=O)N(Cc3ccc(-c4ccc(C(F)(F)F)cc4)cc3)C3CCN(C(C)C)CC3)c2n1,49% (inactive),58% (active),-2% (inactive),100% (active),inactive,inactive,inactive,inactive
NC(=O)C1CCN(Cc2ccc(-c3ccc(-c4nc5ccc(C(F)(F)F)cc5[nH]4)s3)cc2)CC1,91% (active),22% (inactive),-5% (inactive),99% (active),inactive,inactive,inactive,inactive
Cc1cc(-c2ccc3occ(CCN)c3c2)cnc1N,56% (active),-5% (inactive),-2% (inactive),92% (active),inactive,inactive,inactive,inactive
OCC1CCN(Cc2cccc(-c3cccc(-c4nc5ccc(C(F)(F)F)cc5[nH]4)c3)c2)CC1,101% (active),24% (inactive),-3% (inactive),102% (active),inactive,inactive,inactive,inactive
C(=C(c1cccs1)c1cccs1)c1ccc(CNC2CCN(Cc3ccccc3)CC2)cc1,21% (inactive),40% (inactive),4% (inactive),98% (active),inactive,inactive,inactive,inactive
O=C(NCC(CCCN1CCC(c2c[nH]c3ccccc23)CC1)c1ccccc1)Nc1ccc(Cl)c(Cl)c1 (stereo unspecified),64% (active),38% (inactive),1% (inactive),101% (active),inactive,inactive,inactive,inactive
CCOC(=O)c1cnc2c(OC)cc(OC)c(Cl)c2c1Nc1cccc(C)c1C,99% (active),5% (inactive),0% (inactive),102% (active),inactive,inactive,inactive,inactive
Cc1ccc(O)c(Nc2c3c(c(C#N)c4nc5ccccc5n24)CCC3)c1,2% (inactive),7% (inactive),-3% (inactive),85% (active),inactive,inactive,inactive,inactive
COc1ccc(-c2cccc(NC(=O)c3ccc(Cl)cc3)c2)cc1CN1CCC(O)CC1,43% (inactive),51% (active),3% (inactive),100% (active),inactive,inactive,inactive,inactive
CN(C(=O)/C=C/c1ccccc1F)C1CCN(CCCCCNC(=O)/C=C/c2ccc(Cl)c(Cl)c2)CC1,59% (active),73% (active),-1% (inactive),89% (active),inactive,inactive,inactive,inactive
COc1cc2nc(N3CCC(CNC(=O)c4ccc(-c5ccc(C(=O)N(C)C)cc5OCCO)cc4)CC3)nc(N)c2cc1OC,8% (inactive),-7% (inactive),-1% (inactive),100% (active),inactive,inactive,inactive,inactive
COc1cc(N)c(Cl)cc1C(=O)NC1CCC(NCC2CCCCC2)CC1 (stereo unspecified),85% (active),18% (inactive),0% (inactive),90% (active),inactive,inactive,inactive,inactive
Cc1cc(N(C)C)nc(Nc2ccc(NC(=O)c3ccc(Br)o3)cc2)n1,57% (active),1% (inactive),-2% (inactive),101% (active),inactive,inactive,inactive,inactive
O=C(NCCc1ccc(Cl)c(Cl)c1)[C@@H]1CCCN1C(=O)c1ccc(O)c(-c2cccc(C(F)(F)F)c2)c1,82% (active),0% (inactive),-7% (inactive),97% (active),inactive,inactive,inactive,inactive
CC(C)CC(=O)NC1CCN(Cc2c(-c3cccs3)nc3ccccc3c2C(=O)N[C@@H](C)C2CCCCC2)CC1,97% (active),-3% (inactive),-9% (inactive),96% (active),inactive,inactive,inactive,inactive
Cc1sc2ncnc(Sc3nc4ccccc4[nH]3)c2c1C,100% (active),14% (inactive),1% (inactive),99% (active),inactive,inactive,inactive,inactive
COc1cc2nc(N3CCC(CNC(=O)c4ccc(OC(F)(F)F)cc4)CC3)nc(N)c2cc1OC,98% (active),16% (inactive),-3% (inactive),100% (active),inactive,inactive,inactive,inactive

Compound,growth inhibition [1],inhibition [2],inhibition [3],growth inhibition [4],outcome [5],outcome [6],outcome [7],outcome [8]
Cc1noc(C)c1-c1cccc(CNCc2cccc(-c3cccc(-c4nc5ccc(F)cc5[nH]4)c3)c2)c1,73% (active),18% (inactive),3% (inactive),103% (active),inactive,inactive,inactive,inactive
CCN(CC)CCn1c(=N)n(CC(=O)c2ccc(-c3ccccc3)cc2)c2ccccc21,38% (inactive),32% (inactive),0% (inactive),83% (active),inactive,inactive,inactive,inactive
O=[N+]([O-])c1ccc(/C=N/Nc2cc(-c3ccccc3)nc3ccccc23)o1,49% (inactive),48% (inactive),-5% (inactive),93% (active),inactive,inactive,inactive,inactive
Cc1cccc(CC2CC(=O)N(c3ccc([N+](=O)[O-])cc3)C2=O)c1 (stereo unspecified),1% (inactive),11% (inactive),2% (inactive),95% (active),inactive,inactive,inactive,inactive
CNC(=O)c1cnc(Nc2ccc(N3CCN(C)CC3)cc2)nc1Nc1cccc([N+](=O)[O-])c1,100% (active),31% (inactive),-8% (inactive),103% (active),inactive,inactive,inactive,inactive
CCCc1cn2c3c(cc(C(=O)N[C@@H](Cc4ccccc4)[C@H](O)CNC4CCOCC4)cc13)N(CC)S(=O)(=O)CC2,98% (active),2% (inactive),-2% (inactive),97% (active),inactive,inactive,inactive,inactive
COc1ccccc1N1CCN(Cc2c(NC(C)=O)sc(C)c2C)CC1,80% (active),9% (inactive),3% (inactive),95% (active),inactive,inactive,inactive,inactive
O=C(Nc1cccc(-c2ccc(CN3CCCC3)cc2)c1)c1cccc(Cl)c1,61% (active),32% (inactive),-3% (inactive),100% (active),inactive,inactive,inactive,inactive
COc1ccc(CN2CCCN(Cc3cccc(NC(=O)c4ccc(Cl)c(Cl)c4)c3)CC2)cc1,19% (inactive),38% (inactive),5% (inactive),86% (active),inactive,inactive,inactive,inactive
Cc1cccc2nc(C(=O)Nc3nc(CN4CCC(C)CC4)cs3)cn12,80% (active),-27% (inactive),0% (inactive),94% (active),inactive,inactive,inactive,inactive
CCC(COCc1ccc(Cl)cc1)N(C)CCN(C)C(CC)COCc1ccc(Cl)cc1 (stereo unspecified),78% (active),89% (active),-5% (inactive),95% (active),inactive,inactive,inactive,inactive
COc1ccc(NC(=O)/C=C/c2ccc(-c3ccc(-c4noc(C)n4)cc3)cc2)cc1OCCN(C)C,31% (inactive),14% (inactive),-3% (inactive),81% (active),inactive,inactive,inactive,inactive
CC(C)(C)Oc1ccc(C[C@@H]2NC3(C(=O)N(Cc4ccc(Cl)c(Cl)c4)c4ccccc43)C3C(=O)N(c4ccc(Br)cc4)C(=O)C32)cc1 (stereo partly specified),25% (inactive),1% (inactive),6% (inactive),86% (active),inactive,inactive,inactive,inactive
COc1ccc(CNC(=O)c2cc3c(=O)n4ccccc4nc3n(CCc3ccccc3)c2=N)cc1,22% (inactive),26% (inactive),-4% (inactive),99% (active),inactive,inactive,inactive,inactive
CCCCCCCN(CCCCCCC)CCCC(=O)Nc1ccnc2ccc(OC)cc12,98% (active),43% (inactive),-5% (inactive),100% (active),inactive,inactive,inactive,inactive
Cc1cc2nc(-c3ccc(/C=C/C(=O)NCc4ccc(Cl)c(Cl)c4)cc3)[nH]c2cc1C,83% (active),32% (inactive),-1% (inactive),98% (active),inactive,inactive,inactive,inactive
O=C(NCC1CCN(Cc2ccc3c(c2)OCCO3)C1)c1cc(-c2cccc(C(F)(F)F)c2)cs1 (stereo unspecified),1% (inactive),31% (inactive),4% (inactive),101% (active),inactive,inactive,inactive,inactive
Nc1c2c(nc3ccc(NC(=O)CCCCCc4ccccc4)cc13)CCCC2,36% (inactive),32% (inactive),4% (inactive),102% (active),inactive,inactive,inactive,inactive
N#Cc1ccc(N2CCN(Cc3ccc(-c4ccc(-c5nc6ccc(C(F)(F)F)cc6[nH]5)cc4)cc3)CC2)nc1,90% (active),19% (inactive),4% (inactive),101% (active),inactive,inactive,inactive,inactive
Cc1cc(N[C@@H](CC(C)C)C(=O)NCc2cccs2)nc(NCCc2ccc(F)cc2)n1,59% (active),20% (inactive),-2% (inactive),100% (active),inactive,inactive,inactive,inactive
CCc1cc(Br)c(CNCCCNc2cc(=O)c3ccccc3[nH]2)s1,45% (inactive),6% (inactive),-10% (inactive),90% (active),inactive,inactive,inactive,inactive
CCCNCc1ccc(-c2ccc(CN(CCOC)C(=O)CCCOCc3ccccc3)cc2)nc1,13% (inactive),-2% (inactive),2% (inactive),93% (active),inactive,inactive,inactive,inactive
COc1ccc(-c2ccc(NC(=O)c3cccc(C#N)c3)cc2)cc1CN1CCCC(C(N)=O)C1 (stereo unspecified),44% (inactive),12% (inactive),0% (inactive),98% (active),inactive,inactive,inactive,inactive
